The source made the active and inactive calls. Unless noted, how the calls were made is not given here.
How the values were obtained:
[1] = compound effects on lung adenocarcinoma cell viability – A549, calcein-AM fluorescence, 48 h, basal, profiling panel (AID 1162); conditions: higher = more signal; further: test concentration not given here
[2] = compound effects on differentiated 3T3-L1 adipocyte viability – cell-based, 3T3-L1 adipocytes, calcein-AM fluorescence, 48 h, basal, profiling panel (AID 1163); conditions: 3T3-L1 adipocytes viability, higher = more signal; further: test concentration not given here
[3] = compound effects on hepatocellular carcinoma cell viability – HepG2, calcein-AM fluorescence, 48 h, basal, profiling panel (AID 1164); conditions: higher = more signal; further: test concentration not given here
[4] = compound effects on multiple myeloma cell viability – MM1S, calcein-AM fluorescence, 48 h, basal, profiling panel (AID 1165); conditions: higher = more signal; further: test concentration not given here
[5] = calcein-AM signal in unstimulated myeloma cells – cell-based, calcein-AM fluorescence, 48 h, PK04 Diversity Set, profiling panel (AID 1166); conditions: RPMI8226 myeloma viability, higher = more signal;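 further: cells grown under basal conditions without added stimulus; test concentration not given here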
[6] = JC-1 mitochondrial signal, unstimulated HepG2 cells – cell-based, JC-1 fluorescence, 24 h, 100 nL compound, profiling panel (AID 1167); conditions: HepG2 mitochondrial potential, higher = more signal; further: test concentration not given here
[7] = JC-1 mitochondrial signal, unstimulated adipocytes – cell-based, JC-1 fluorescence, 3T3-L1 adipocytes, 24 h, 100 nL compound, profiling panel (AID 1168); conditions: JC-1 mitochondrial fluorescence, higher = more signal, called active from +8 up or from −8 down; further: test concentration not given here
[8] = JC-1 mitochondrial signal, unstimulated myeloma cells – cell-based, JC-1 fluorescence, RPMI8226, 24 h, 100 nL compound, profiling panel (AID 1169); conditions: JC-1 mitochondrial potential fluorescence, higher = more signal; further: test concentration not given here
[9] = JC-1 mitochondrial signal, unstimulated MM1S myeloma – cell-based, JC-1 fluorescence, 24 h, 100 nL compound, profiling panel (AID 1170); conditions: MM1S mitochondrial potential, higher = more signal; further: test concentration not given here
[10] = resazurin metabolic signal in A549 cells – cell-based, resazurin fluorescence, 24 h, PK04 Diversity Set, profiling panel (AID 1171); conditions: A549 viability, higher = more signal, called active from +8 up or from −8 down; further: test concentration not given here
[11] = resazurin metabolic signal in HepG2 cells – cell-based, resazurin fluorescence, 24 h, PK04 Diversity Set, profiling panel (AID 1172); conditions: HepG2 viability, higher = more signal; further: test concentration not given here
[12] = budding yeast growth changes without added modifier – OD600, strain BY4716, 24 h, basal condition, primary screen (AID 1173); conditions: S. cerevisiae BY4716 growth, OD600, 24 h; higher = more signal, called active from +8 up or from −8 down
[13] = viability profiling in MM1S myeloma cells – cell-based, resazurin fluorescence, basal, 24 h, PK04 Diversity Set, profiling panel (AID 1174); conditions: higher = more signal, called active from +8 up or from −8 down; further: test concentration not given here
[14] = molecular target: Dihydroorotate dehydrogenase (quinone), mitochondrial (Plasmodium falciparum (isolate 3D7)) (UniProt Q08210); assay: inhibition of P. falciparum DHODH – biochemical, C-terminal His tag, absorbance 600 nm, primary screen (AID 1175); conditions: PfDHODH enzyme, DCIP absorbance 600 nm; higher = more signal, called active from +8 up or from −8 down;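 further: recombinant parasite enzyme with a five histidine tag at its C terminus; test concentration not given here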
Dihydroorotate dehydrogenase (quinone), mitochondrial (Plasmodium falciparum (isolate 3D7)), sequence (Q08210 whole entry, looked up): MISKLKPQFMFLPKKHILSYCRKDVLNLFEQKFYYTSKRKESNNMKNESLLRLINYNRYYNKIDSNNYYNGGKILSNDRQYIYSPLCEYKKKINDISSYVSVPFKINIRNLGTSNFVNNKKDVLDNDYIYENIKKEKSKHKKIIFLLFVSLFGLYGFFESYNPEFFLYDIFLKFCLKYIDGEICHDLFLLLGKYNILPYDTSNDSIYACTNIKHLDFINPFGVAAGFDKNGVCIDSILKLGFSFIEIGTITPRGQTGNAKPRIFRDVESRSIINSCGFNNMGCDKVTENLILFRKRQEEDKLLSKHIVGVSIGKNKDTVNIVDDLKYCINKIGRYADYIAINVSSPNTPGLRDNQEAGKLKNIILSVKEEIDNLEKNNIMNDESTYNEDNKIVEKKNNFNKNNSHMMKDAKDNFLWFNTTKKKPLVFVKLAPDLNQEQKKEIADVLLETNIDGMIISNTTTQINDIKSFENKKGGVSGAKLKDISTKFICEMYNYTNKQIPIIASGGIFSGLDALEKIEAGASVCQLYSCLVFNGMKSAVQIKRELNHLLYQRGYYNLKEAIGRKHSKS

[15] = inhibition of PAO1 biofilm formation – strain PAO1, LB-PBS medium, absorbance 600 nm, primary screen (AID 1176); further: test concentration not given here; conditions: P. aeruginosa PAO1 growth/biofilm, A600, 12 h; higher = more signal
[16] = growth modulation of vineyard yeast isolate – strain RM11-1a, OD600, basal, 24 h, primary screen (AID 1177);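 further: cultures grown under basal conditions with no added stressor; test concentration not given here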; conditions: S. cerevisiae RM11-1a growth, OD600, 24 h; higher = more signal, called active from +8 up or from −8 down
[17] = growth of efflux-deficient E. coli DRC39 – strain DRC39, OD650, 24 h, E. coli filamentation inducers, primary screen (AID 1178);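 further: growth measured as culture turbidity by optical density at 650 nm; test concentration not given here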; conditions: E. coli DRC39 acrAB, higher = more signal, called active from +8 up or from −8 down
[18] = growth of efflux-deficient E. coli DRC39 – strain DRC39, OD650, 48 h, E. coli filamentation inducers, primary screen (AID 1179);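 further: screen aims at cell division blockers that make cells filament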; conditions: E. coli DRC39 delta-acrAB growth, higher = more signal, called active from +8 up or from −8 down
[19] = viability profiling in RPMI8226 myeloma cells – cell-based, resazurin fluorescence, basal, 24 h, PK04 Diversity Set, profiling panel (AID 1180); conditions: higher = more signal;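 further: RPMI8826 multiple myeloma cell line at 5000 cells per well; test concentration not given here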
[20] = molecular target: E3 ubiquitin-protein ligase XIAP (Homo sapiens) (UniProt P98170); assay: small molecules binding XIAP protein – biophysical, small-molecule microarray, fluorescence 635 nm, primary screen (AID 1181); conditions: higher = more signal;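 further: score merges 667 nm emission and signal to noise over triplicate slides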
E3 ubiquitin-protein ligase XIAP (Homo sapiens), sequence (P98170 whole entry, looked up): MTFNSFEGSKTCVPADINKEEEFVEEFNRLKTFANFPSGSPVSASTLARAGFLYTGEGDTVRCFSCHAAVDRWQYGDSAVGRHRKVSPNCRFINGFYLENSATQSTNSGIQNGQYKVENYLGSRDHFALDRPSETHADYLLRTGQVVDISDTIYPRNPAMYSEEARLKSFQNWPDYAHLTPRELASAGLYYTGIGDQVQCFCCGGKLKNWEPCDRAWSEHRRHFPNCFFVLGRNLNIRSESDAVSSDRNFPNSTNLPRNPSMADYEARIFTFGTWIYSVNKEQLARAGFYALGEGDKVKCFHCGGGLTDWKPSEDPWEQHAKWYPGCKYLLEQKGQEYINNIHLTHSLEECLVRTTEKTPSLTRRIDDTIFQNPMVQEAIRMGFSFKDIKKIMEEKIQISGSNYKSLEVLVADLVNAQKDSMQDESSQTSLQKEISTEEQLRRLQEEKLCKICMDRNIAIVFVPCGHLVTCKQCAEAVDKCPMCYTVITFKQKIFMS

Compound	z-score [1]	z-score [2]	z-score [3]	z-score [4]	z-score [5]	z-score [6]	z-score [7]	z-score [8]	z-score [9]	z-score [10]	z-score [11]	z-score [12]	z-score [13]	composite z-score [14]	z-score [15]	z-score [16]	z-score [17]	z-score [18]	z-score [19]	composite z-score [20]
COCCOC(=O)N1C(=O)[C@@]2(c3cc(C#CCC(C(=O)OC)C(=O)OC)ccc31)[C@H](C(=O)NC[C@H](O)c1ccccc1)[C@H]1C(=O)O[C@H](c3ccccc3)[C@H](c3ccccc3)N1[C@@H]2c1ccc(O)cc1	0.395	0.408	1.26	-0.99	-1.74	0.126	-0.489 (inactive)	-0.39	-0.491	-0.227 (inactive)	0.442	1.14 (inactive)	0.73 (inactive)	-2.68 (inactive)	1.1 (inactive)	1.24 (inactive)	0.35 (inactive)	0.644 (inactive)	-1.4	-0.096
[N-]=[N+]=Nc1ccccc1C[C@]1(C(=O)O)N=C(c2ccc(OCCCO)cc2)O[C@H]1c1ccccc1N=[N+]=[N-]	-0.35	0.22	0.0698	-2.38	-1.43	-0.914	-0.424 (inactive)	-0.739	0.51	-0.371 (inactive)	0.675	-2.36 (inactive)	-0.0953 (inactive)	0.463 (inactive)	1.13 (inactive)	-0.296 (inactive)	2.43 (inactive)	0.76 (inactive)	-0.215	-0.145
COC(=O)[C@@]1(Cc2ccccc2)[C@H]2c3cc(C(=O)N(C)C)n(CCn4cc([N+](=O)[O-])nc4C)c3C[C@H]2CN1C(=O)c1ccccc1	-0.461	0.297	-1.17	0.506	0.911	0.547	0.0518 (inactive)	-0.0192	0.377	-0.0815 (inactive)	0.002	0.815 (inactive)	-0.271 (inactive)	-0.831 (inactive)	1.41 (inactive)	-0.68 (inactive)	-0.211 (inactive)	0.145 (inactive)	0.413	1.01
C=CCC(OC(C)=O)[C@@H]1[C@@H](N(Cc2ccc(-c3cccc(C(F)(F)F)c3)o2)C(=O)c2cccc3ccccc23)c2cc(OCCCO)ccc2N1C(=O)Cc1ccc(OC)cc1 (stereo not given in full)	0.546	0.612	0.598	-1.16	-1.76	2.32	0.0601 (inactive)	-0.748	-0.0799	0.643 (inactive)	0.119	-1.8 (inactive)	0.0814 (inactive)	-0.349 (inactive)	-1.17 (inactive)	-0.0592 (inactive)	1.11 (inactive)	0.721 (inactive)	-0.189	-0.102
CC(CO)N1C(=O)[C@@H]2[C@H]3C(=O)OCC=C[C@H]3OC23C=CCN(c2ccc(Cl)cc2)C(=O)[C@@H]13 (stereo not given in full)	0.0473	0.311	0.336	0.829	-0.485	-0.321	-0.574 (inactive)	-0.818	0.0977	0.957 (inactive)	0.909	-0.414 (inactive)	0.675 (inactive)	-0.647 (inactive)	-0.897 (inactive)	0.0289 (inactive)	0.864 (inactive)	0.734 (inactive)	0.282	-0.394
C[C@]1(C(=O)NCCN2CCOCC2)c2ccccc2C(=O)N(Cc2cc(F)cc(C(F)(F)F)c2)[C@H]1c1ccc(CO)cc1	0.13	-0.35	0.545	-0.89	0.231	2.36	0.835 (inactive)	0.695	-0.714	0.693 (inactive)	-0.0395	0.375 (inactive)	-0.464 (inactive)	0.376 (inactive)	0.664 (inactive)	0.0645 (inactive)	1 (inactive)	1.67 (inactive)	0.0794	-0.116
COc1ccc(C(=O)Nc2cccc(CN3C(=O)[C@]4(O[C@H](CCn5cc([C@H](O)c6ccccc6)nn5)[C@@H]([Si](C)(C)c5ccc(OC)cc5)[C@@H]4C)c4ccccc43)c2)cc1	-1.17	0.408	-2.1	-3.03	-2.99	2.27	-0.386 (inactive)	-0.989	-1.12	-2.56 (inactive)	-2.58	-1.18 (inactive)	-5.94 (inactive)	-0.512 (inactive)	1.86 (inactive)	0.99 (inactive)	-0.409 (inactive)	-0.389 (inactive)	-5.61	0.0589
COC(=O)C(CC#Cc1ccc2c(c1)[C@]1(C(=O)N2)[C@H](c2ccc(O)cc2)N2[C@H](c3ccccc3)[C@H](c3ccccc3)OC(=O)[C@H]2[C@@H]1C(=O)N1CCCCCCC1)C(=O)OC	1.58	0.581	1.98	0.362	-2.56	0.945	-0.174 (inactive)	-0.799	-0.158	-0.636 (inactive)	-0.123	0.303 (inactive)	-0.961 (inactive)	-7.28 (inactive)	1.6 (inactive)	0.27 (inactive)	0.196 (inactive)	-0.0767 (inactive)	-3.94	0.557
COC(=O)[C@@]1(Cc2ccc(OC)cc2)[C@H]2c3cc(C(=O)N4CCCC4)n(Cc4cc(C)n(C)n4)c3C[C@H]2CN1C(=O)c1ccccc1	-0.0671	-0.471	0.851	0.559	0.192	3.05	0.00691 (inactive)	-0.475	-1.37	0.0924 (inactive)	-0.646	1.1 (inactive)	-2.09 (inactive)	-0.77 (inactive)	-0.222 (inactive)	0.472 (inactive)	-0.145 (inactive)	0.342 (inactive)	-2.11	-0.02
Cc1ccc(S[C@]2(C(=O)NC(C)C)CC(=O)N(C(C)C)[C@@H]2c2ccc(CO)cc2I)cc1	0.931	-0.134	0.0096	-2.39	-1.38	1.09	0.389 (inactive)	-0.312	-1.32	-0.0361 (inactive)	0.197	-2.15 (inactive)	-0.463 (inactive)	0.0738 (inactive)	0.444 (inactive)	-0.471 (inactive)	0.882 (inactive)	-0.0992 (inactive)	-1.72	0.158
O=C1NC(=O)C2C1C=CC(C(O)c1ccccn1)N2Nc1ccc(Cl)cc1Cl (stereo not given)	-0.881	-0.253	-0.707	-0.588	-0.54	-1.36	-0.766 (inactive)	-0.05	-0.173	-0.572 (inactive)	-1.08	-4.1 (inactive)	-0.837 (inactive)	-0.0894 (inactive)	0.931 (inactive)	0.351 (inactive)	-0.587 (inactive)	-0.534 (inactive)	-1.82	-0.131
CCCCC(=C=CC[C@H](O)c1ccc(OCCO)cc1)C[C@H](O)COCc1ccccc1	0.218	0.516	0.528	-3.3	-0.565	-0.399	-0.379 (inactive)	-0.0821	-0.244	0.449 (inactive)	-0.0002	-1.36 (inactive)	0.0233 (inactive)	-0.624 (inactive)	0.0964 (inactive)	0.556 (inactive)	1.05 (inactive)	0.529 (inactive)	0.676	0.0122
C=C(/C(=C/C[C@@H](OC(C)=O)c1ccc(CO)o1)c1cc(C(=O)OC)ccc1OC)C(C)C	1.62	-0.634	0.377	-0.998	0.0028	-0.241	-0.298 (inactive)	-0.544	-1.2	-0.0571 (inactive)	-0.0187	-0.367 (inactive)	-0.912 (inactive)	-0.805 (inactive)	0.731 (inactive)	0.4 (inactive)	0.769 (inactive)	0.533 (inactive)	-0.0967	0.146
Cc1ccc(S[C@]2(C(=O)NCC(C)C)CC(=O)N(C3Cc4ccccc4C3)[C@@H]2c2ccc(CO)cc2I)cc1	0.168	-0.492	-0.455	-2.37	-2.6	-0.534	-0.233 (inactive)	-0.107	-1.76	-0.105 (inactive)	0.0073	-1.51 (inactive)	-2.16 (inactive)	-0.0634 (inactive)	0.503 (inactive)	0.207 (inactive)	-0.0452 (inactive)	-0.138 (inactive)	-2.55	-0.214
COC(=O)[C@@]1(Cc2ccccc2CN=[N+]=[N-])N=C(c2ccc(OCCCO)cc2)O[C@H]1c1ccccc1	-2.84	0.658	-4.68	-3.57	-4.03	-2.06	0.315 (inactive)	-1.01	-2.53	-2.6 (inactive)	-2.6	0.797 (inactive)	-5.44 (inactive)	1.09 (inactive)	1.83 (inactive)	2.81 (inactive)	0.759 (inactive)	-0.783 (inactive)	-6.08	0.162
C=CCNC(=O)[C@H]1[C@@H]2C(=O)O[C@@H](c3ccccc3)[C@@H](c3ccccc3)N2[C@@H](c2ccc(OCCO)cc2)[C@]12C(=O)Nc1ccc(C#CCNC(N)=O)cc12	0.292	1.63	-0.529	-1.41	-0.062	-1.11	-0.657 (inactive)	-0.0816	0.938	-0.805 (inactive)	-0.598	2.3 (inactive)	0.0869 (inactive)	0.428 (inactive)	1.99 (inactive)	3.25 (inactive)	-0.575 (inactive)	-1.22 (inactive)	0.687	-0.163

Reference: PubChem BioAssay
